# According to PubChem BioAssay (NCI):
# The panel holds about 79,000 compounds, 15% with a hit somewhere; the sample as a whole holds those more often. The source made the active and inactive calls. No stated cut-off is given here; in the data, active means growth inhibition above about 70%; inactive means the rest.
# Columns and labels:
# [1] = NCI Yeast Anticancer Drug Screen. Data for the rad50 strain (AID 155);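 further: 0% = growth of vehicle-only cultures of the same strain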; settings: S. cerevisiae rad50 strain growth inhibition; at 50.0 µM; active compounds read high
# Outline: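 DNA repair mutant yeast, compound exposure, growth read-out; inhibition is taken relative to vehicle.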
# [2] = NCI Yeast Anticancer Drug Screen. Data for the mec2-1 strain (AID 157); settings: S. cerevisiae mec2-1 strain, at 50.0 µM, active compounds read high
# Outline: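 Test agents were screened against the mec2-1 yeast strain, with defined DNA repair or cell cycle alteration. Growth was scored as inhibition against vehicle-only controls.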
# [3] = NCI Yeast Anticancer Drug Screen. Data for the sgs1 mgt1 strain (AID 161);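 further: 0% = growth of cultures given vehicle only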; settings: S. cerevisiae sgs1 mgt1 strain, at 50.0 µM, active compounds read high
# Outline: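 Inhibition of yeast growth, normalised to vehicle-treated controls, is reported for a strain bearing genetic alterations in DNA damage repair.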
# [4] = NCI Yeast Anticancer Drug Screen. Data for the cln2 rad14 strain (AID 165);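 further: 0% = growth equal to vehicle treated cultures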; settings: S. cerevisiae cln2 rad14 strain, at 50.0 µM, active compounds read high
# Outline: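 Growth of compound-exposed yeast (cln2 rad14 genotype) measured and expressed as inhibition relative to vehicle.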
# [5] = NCI Yeast Anticancer Drug Screen. Data for the bub3 strain (AID 167); settings: S. cerevisiae bub3 mutant strain, at 50.0 µM, active compounds read high
# Outline: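 In this screen, a yeast mutant lacking normal mitotic checkpoint function is challenged with compound. Relative growth versus vehicle gives the inhibition value.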
# [6] = NCI Yeast Anticancer Drug Screen. Data for the mlh1 rad18 strain (AID 175); settings: S. cerevisiae mlh1 rad18 strain growth inhibition; at 50.0 µM; active compounds read high
# Outline: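 In this whole-cell yeast screen, a strain with altered DNA damage repair is challenged with compound, and its growth is measured against matched vehicle-treated controls.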
Structure (SMILES),growth inhibition [1],growth inhibition [2],growth inhibition [3],growth inhibition [4],growth inhibition [5],growth inhibition [6]
Cc1ccc([N+](=O)[O-])cc1Br,0.3% (inactive),-16.1% (inactive),-0.5% (inactive),-11.8% (inactive),5.5% (inactive),4% (inactive)
ClC1CCC(c2ccccc2)CC1 (centres undefined),9.2% (inactive),-3.45% (inactive),1.5% (inactive),3.75% (inactive),-11.2% (inactive),-2.6% (inactive)
OC12c3ccccc3C1CCCCCCCCCC21OCCO1 (centres undefined),-21.5% (inactive),-2.45% (inactive),-40.6% (inactive),5.05% (inactive),-19.1% (inactive),-27.8% (inactive)
c1ccc([P+](CC[P+](c2ccccc2)(c2ccccc2)c2ccccc2)(c2ccccc2)c2ccccc2)cc1,-11.7% (inactive),-15.6% (inactive),-1.45% (inactive),-31.8% (inactive),-12.4% (inactive),-16.4% (inactive)
COc1ccc([N+](=O)[O-])cc1OC,29.9% (inactive),-0.15% (inactive),33.1% (inactive),1.65% (inactive),0.45% (inactive),16.1% (inactive)
COc1ccc(N=C(C)c2c(O)n(-c3ccccc3)[nH]c2=O)cc1,98.8% (active),97.5% (active),99.2% (active),99.1% (active),98.8% (active),98.5% (active)
CCCCCCCCCC(=O)N/N=C/c1ccccc1O,-4.3% (inactive),12.7% (inactive),19.2% (inactive),-19.1% (inactive),19.9% (inactive),13.8% (inactive)
CCCCCCC#CC(=O)OC,-3.05% (inactive),-21.6% (inactive),1.5% (inactive),15.4% (inactive),-11.6% (inactive),24.4% (inactive)
CC(=O)NNc1ncc(C(=O)/C=C/c2ccccc2C)s1,31.1% (inactive),16.1% (inactive),12.5% (inactive),29.1% (inactive),22.3% (inactive),36.6% (inactive)
O=C(CN1C(=O)c2ccccc2C1=O)OC1C=CCCC1 (centres undefined),12.2% (inactive),0.65% (inactive),1.5% (inactive),18.7% (inactive),9.6% (inactive),10.3% (inactive)
CSC(=NC(=O)c1c(Cl)cccc1Cl)SC,21.8% (inactive),14.2% (inactive),40.2% (inactive),11.3% (inactive),42.4% (inactive),31.9% (inactive)
COc1ccc(NC(=O)C(=O)NNC(=O)c2sc(NNC(C)=O)nc2C)c([N+](=O)[O-])c1,27.3% (inactive),-10.7% (inactive),39.2% (inactive),8.4% (inactive),20.6% (inactive),5.3% (inactive)
C=CCNC(=O)CCCCCCCC1C(CCCCCCCC)C2(Cl)C(Cl)=C(Cl)C1(Cl)C2(Cl)Cl (centres undefined),23.6% (inactive),-4.6% (inactive),18.2% (inactive),-12.2% (inactive),1.75% (inactive),17.8% (inactive)
FC(F)(F)c1ccc(C(Nc2nncs2)Nc2nncs2)cc1,-6.9% (inactive),-6.7% (inactive),-4.5% (inactive),-8.35% (inactive),7.6% (inactive),0.75% (inactive)
CCc1ccc2[nH]c(C(=O)O)cc2c1,-15.4% (inactive),-18.4% (inactive),-1.75% (inactive),-11.8% (inactive),-21.6% (inactive),4.45% (inactive)
C=CCCC12CCCC(=O)C1Sc1ccc3ccccc3c12 (centres undefined),9.8% (inactive),-3.85% (inactive),11.3% (inactive),10.8% (inactive),35.3% (inactive),7.15% (inactive)
Nc1cc(=O)n(-c2ccccc2)[nH]1,-2.05% (inactive),-10.6% (inactive),-6.8% (inactive),-19.9% (inactive),-27.9% (inactive),22% (inactive)
C=C1C(=O)O[C@@H]2[C@H]1CC[C@H](C)[C@@H]1CCC(=O)[C@@]21C,10% (inactive),-0.5% (inactive),3.35% (inactive),13.8% (inactive),12.8% (inactive),14.2% (inactive)
CC(Nc1cc(Cl)ccc1C(=O)O)C(=O)O (centres undefined),0.9% (inactive),14.7% (inactive),-9.75% (inactive),-40.1% (inactive),-11.2% (inactive),-8.05% (inactive)
O=C1c2ccccc2CN1c1ccc(O)cc1,5.65% (inactive),1.5% (inactive),-14.8% (inactive),20.9% (inactive),-1.2% (inactive),16.9% (inactive)

Structure (SMILES),growth inhibition [1],growth inhibition [2],growth inhibition [3],growth inhibition [4],growth inhibition [5],growth inhibition [6]
CC1OC(OCC2OC(Oc3ccc4c(=O)c(-c5ccc6c(c5)OCO6)coc4c3)C(O)C(O)C2O)C(O)C(O)C1O (centres undefined),15.1% (inactive),3.15% (inactive),12.6% (inactive),28.1% (inactive),20.4% (inactive),8.85% (inactive)
COc1cc(C(=O)CCC(=O)O)c(OC)c(CBr)c1CBr,-20.3% (inactive),-0.4% (inactive),-2.7% (inactive),-23.8% (inactive),-2.15% (inactive),-13.8% (inactive)
CCOC(=O)c1ccc(N=c2sc3ccccc3nc2Nc2ccc(C(=O)OCC)cc2)cc1,2.75% (inactive),-3.95% (inactive),-2.05% (inactive),34% (inactive),2.3% (inactive),10.9% (inactive)
CC1[C@@H]2CC=C3[C@H]4CCC5Cc6nc7c(nc6C[C@@]5(C)C4CC(=O)[C@]32CO[C@]12OC(C)(C)CC2O)CC1CC[C@@H]2C3=C[C@H]4O[C@@]5(O[C@@](C)(CO)C[C@@H]5O)C(C)[C@@]4(O)[C@]3(C)[C@@H](O)CC2[C@]1(C)C7 (some centres undefined),37.5% (inactive),40.9% (inactive),90.7% (active),57.2% (inactive),47% (inactive),40.1% (inactive)
c1ccc2cc(N=Nc3cccc4ccccc34)ccc2c1,-10.5% (inactive),-17.9% (inactive),1.15% (inactive),-19% (inactive),1.1% (inactive),-7.75% (inactive)
COc1ccc(CCn2cnn3c(=O)c4ccccc4nc3c2=O)cc1OC,-24% (inactive),-29.9% (inactive),-9.1% (inactive),-0.8% (inactive),-17.4% (inactive),-20.9% (inactive)
CCCCCCCc1cc(=O)[nH]c(=S)[nH]1,4.05% (inactive),-4.9% (inactive),0.5% (inactive),-10.8% (inactive),11.3% (inactive),-5.4% (inactive)
CCOC(=O)C1=NN(c2ccccc2)C(=O)/C1=C\N1C(=O)/C(=C/c2cccc(OC)c2O)SC1=S,30.5% (inactive),8.55% (inactive),31.6% (inactive),20.4% (inactive),-0.35% (inactive),21.6% (inactive)
COc1cc(CNC(=O)NCCCl)cc(OC)c1OC,-5.55% (inactive),1.2% (inactive),-3.2% (inactive),-3.45% (inactive),-1% (inactive),2.7% (inactive)
COc1cccc(C(OC(=O)c2ccccc2)c2nncc3ccccc23)c1OC (centres undefined),32.4% (inactive),11.8% (inactive),9.6% (inactive),5.9% (inactive),9.85% (inactive),5.8% (inactive)
CCOC(=O)CCC(NC(=O)C(CCC(=O)OCC)NC(=O)C(Cc1ccc([N+](=O)[O-])cc1)NC(C)=O)C(=O)NNC(=O)OC(C)(C)C (centres undefined),-22.8% (inactive),-28.4% (inactive),-17% (inactive),-3.35% (inactive),-23.6% (inactive),-7.3% (inactive)
CC(=O)OCC(OC(C)=O)C(OC1OC(COC(C)=O)C(OC(C)=O)C(OC(C)=O)C1OC(C)=O)C(OC(C)=O)c1cnn(-c2ccccc2)n1 (centres undefined),-10.7% (inactive),-0.1% (inactive),-8.15% (inactive),-19.4% (inactive),-2.65% (inactive),-5.75% (inactive)
N#Cc1nn(CCCl)c(=O)c2ccccc12,28.7% (inactive),17.9% (inactive),10% (inactive),12.2% (inactive),12.2% (inactive),15.4% (inactive)
CC(C)CC(Br)C(=O)NCC(=O)NCC(=O)O (centres undefined),32.3% (inactive),-17.1% (inactive),-5.35% (inactive),7.95% (inactive),2.85% (inactive),-8.95% (inactive)
CC(C)NC(=O)OCc1c(COC(=O)NC(C)C)c(S(C)(=O)=O)n2c1CCC2,3.65% (inactive),-4.7% (inactive),-15.3% (inactive),7.9% (inactive),-1.3% (inactive),6.8% (inactive)
Clc1cc(Br)c2c(Cl)ccnc2c1Br,35.6% (inactive),-1.3% (inactive),7.5% (inactive),-8.65% (inactive),0.85% (inactive),20% (inactive)
CC1CC(=O)C(CC(=O)O)[C@H]1C(C(=O)C(=O)Nc1cc(Cl)ccc1Cl)[N+](=O)[O-] (some centres undefined),1.45% (inactive),-11.3% (inactive),-10.1% (inactive),14.7% (inactive),-13.3% (inactive),-2% (inactive)
C1=C(c2ccccc2)OC(c2ccccc2)=C(c2ccccc2)[P+]1(c1ccccc1)c1ccccc1,99.5% (active),99.7% (active),99.7% (active),99.7% (active),99.5% (active),99.5% (active)
Nc1c(S(=O)(=O)O)cc(Br)c2c1C(=O)c1ccccc1C2=O,54.5% (inactive),15.8% (inactive),38.7% (inactive),38% (inactive),45.8% (inactive),56.4% (inactive)
